The whole screen tested about 87,000 compounds, of which about 540 (0.62%) were called active. The rule behind the calls is not given here. Only a selection was taken, and actives are over-represented in it overall. Measured potencies and affinities stand elsewhere.
experiment: MT1-MMP gene expression reporter suppression – cell-based, luciferase reporter, luminescence (AID 618); conditions: MT1-MMP promoter luciferase reporter cells;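 note: actives suppress MT1-MMP promoter-driven transcription so potencies describe inhibitors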

SMILES | outcome
COc1ccc(C(=O)N2CCc3cc(OC)c(OC)cc3C2)cc1OC | inactive
C=CCNc1ncnc2c1cnn2-c1cccc(C)c1 | inactive
CCC(C)NS(=O)(=O)c1ccc(NC(=O)c2c(-c3ccccc3)noc2C)cc1 (configuration not stated) | inactive
Cn1c(C(=O)N2CCCC(C(=O)NCCc3ccccc3)C2)cc2sccc21 (configuration not stated) | inactive
Cc1nnc(NC(=O)CSc2nccn2-c2cccc(C)c2C)s1 | active
O=C(O)c1n[nH]c2c1CCCCC2 | inactive
O=C1CCCC/C1=C/Nc1ccc2c(c1)OCO2 | inactive
CC(=O)N=c1sc2ccccc2n1C | inactive
Cc1ccc(S(=O)(=O)N2C(=S)SCC2(C)C)cc1 | inactive
Cc1ccc(-c2cn3nc(C)c(C)nc3n2)cc1 | active
O=C(O)c1ccccc1C(=O)N1CCN(c2cccc(Cl)c2)CC1 | inactive
CCCS(=O)(=O)c1nnnn1-c1cccc(OC)c1 | active
Cc1ccc(NC(=O)c2noc3c2CCCCC3)cc1C | inactive
O=C(Nc1nc2ccccc2s1)c1ccc(Cl)s1 | inactive
O=c1[nH]c(=O)n([C@H]2C[C@H](O)[C@@H](CO)O2)cc1C(F)(F)F | inactive
CC1(C)CC(=O)C2=C(C1)OC1=C(C(=O)CC(C)(C)C1)C2c1ccc(O)cc1O | active
COc1ccc2[nH]c3c(c2c1)CCn1c-3nc2ccccc2c1=O | active
CN=c1scc(C)n1/N=C/c1ccc(O)c(O)c1O | inactive
O=C(O)c1ccc(C(=O)Nc2cccc(NC(=O)C3CCCO3)c2)cc1 (configuration not stated) | inactive
Cc1csc(NC(=O)c2cc3c(s2)CCC3)n1 | active
CCOC(=O)c1sc(NC(=O)c2cncc(Br)c2)nc1C | inactive

SMILES | outcome
COc1ccc(C2=NOC(C(=O)NCc3cccs3)C2)cc1OC (configuration not stated) | active
c1ccc(-c2nnc(-c3cccc(-c4nnc(-c5ccccc5)o4)c3)o2)cc1 | inactive
O=C(NCC1COc2ccccc2O1)c1c[nH]c2ccc(S(=O)(=O)N3CCOCC3)cc2c1=O (configuration not stated) | inactive
CC1CN/C(=C\C(=O)c2ccc(Cl)cc2)C(=O)N1 (configuration not stated) | inactive
CC(C)Cc1nnc(NC(=O)CCN2C(=O)c3ccccc3C2=O)s1 | inactive
FC(F)(F)c1cc(-c2ccco2)nc(-n2cnc3ccccc32)n1 | inactive
CCOC(=O)C1CCCCN1C(=O)CCc1c(C)nc2ncnn2c1C (configuration not stated) | inactive
CC(C)(C)NC(=O)Nc1ccc2nccnc2c1 | inactive
COCC(C)Nc1ncnc2c1cnn2-c1ccc(Cl)cc1 (configuration not stated) | inactive
CC(=O)c1c(C)[nH]c(C(=O)Nc2cc(C)ccc2C)c1C | inactive
COc1ccc(C2CC(=O)n3c(nc4ccccc43)S2)cc1OC (configuration not stated) | inactive
CN1CCC(C2(O)c3ccccc3CSc3sccc32)CC1 (configuration not stated) | inactive
Cc1ccc(C(=O)Nc2cccc(C(=O)O)c2)cc1S(=O)(=O)N1CCOCC1 | inactive
O=C(CN1CCN(c2ccccc2)CC1)Nc1c(C(=O)C2CC2)oc2ccccc12 | inactive
CCOCCOC(=O)CCSc1n[nH]c(=O)[nH]c1=O | inactive
O=C1COc2ccc(C(=O)COC(=O)Cn3cnc4ccccc43)cc2N1 | inactive
Cc1cc2nc(NC3=NCN(CCCN4CCOCC4)CN3)nc(C)c2cc1C | inactive
CC(C)(C)c1ccc(C(O)CCCN2CCC(C(O)(c3ccccc3)c3ccccc3)CC2)cc1 (configuration not stated) | active
Cc1cc(NCCCn2ccnc2)n2nc(C)c(-c3ccc(Cl)cc3)c2n1 | inactive
Cc1ccc(Cl)cc1NC(=O)CCC(=O)Nc1cc(Cl)ccc1C | inactive
COc1ccccc1NC(=O)CSc1nnc(-c2ccc(C)cc2)o1 | inactive

SMILES | outcome
CCCS(=O)(=O)C(=C(Nc1ccc(OC)cc1)Nc1ccc(OC)cc1)S(=O)(=O)CCC | inactive
O=C(O)c1cc(/C=N\O)ccc1OCc1ccccc1 | inactive
Cc1ccc(-c2noc(-c3ccccc3Br)n2)cc1 | inactive
O=C(c1cccs1)c1no[n+]([O-])c1C(=O)c1cccs1 | active
CCN(CCCNC(=O)CN1C(=O)COc2ccccc21)c1ccccc1 | inactive
CCOC(=O)c1nn(-c2ccc3c(c2)OCO3)cc1O | inactive
CCOc1ccc(-c2nc(-c3ccncc3)no2)cc1OCC | inactive
COC(=O)CCn1nnc(-c2cccs2)n1 | inactive
Cc1sc2nc(SCC(=O)NCc3cccs3)[nH]c(=O)c2c1C | inactive
CCOC(=O)CNC(=O)c1sc2nc(C)cc(C)c2c1N | inactive
COCc1nnc(NC(=O)c2sc3ccccc3c2Cl)s1 | inactive
Cn1c(=O)c2c(nc(SCCCC#N)n2Cc2c(F)cccc2Cl)n(C)c1=O | inactive
Cc1cnc(NC(=O)c2cc3c(s2)CCCC3)s1 | inactive
Cc1cccc(N2CCN(C(=O)c3ccc(CS(=O)(=O)c4ccccc4C)o3)CC2C)c1 (configuration not stated) | active
Cc1cccc(CCNC(=O)C2CCC(=O)N2Cc2ccc(F)cc2)c1 (configuration not stated) | inactive
COc1ccc(NS(=O)(=O)Cc2ccccc2Cl)cn1 | inactive
O=C(Nc1ccccc1C(=O)N1CCN(c2ccccc2)CC1)c1ccco1 | inactive
CCC(=O)Nc1ccc2oc(-c3ccccc3Br)nc2c1 | inactive
CCOC(=O)c1c(C)sc2c1N(C(C)=O)c1cc(Cl)ccc1S2 | inactive
C=C(c1ccc(OC)cc1)c1ccc(OC)cc1 | inactive
